Results published in PubChem BioAssay (EPA / NIEHS).
Activity calls are given as the source filed them. The calls were made as follows: active = hit-call score of the fitted dose curve at least 0.9, where 1 is the maximum; inactive = score below 0.9.

Experiments:
[1] = ATG_E_Box_CIS: Attagene CIS-FACTORIAL HepG2 Assay for human Enhancer Box (E-box) (AID 2282936); details: HepG2 E-box cis-reporter transcription, actives raise or lower the signal
Outline: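 Multiplexed CIS reporter system in transiently transfected HepG2 cells measures native transcription factor activity. Reporter RNA after 24 h exposure is profiled by RT-PCR-capillary electrophoresis.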

[2] = ATG_M_61_CIS: Attagene CIS-FACTORIAL HepG2 Assay for M61 Transcription Factor (Internal Marker) (AID 2282937); details: HepG2 Attagene CIS-FACTORIAL M61 internal marker reporter; actives raise or lower the signal
Outline: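 Readout is reporter mRNA by RT-PCR, fluorescent primer extension and capillary electrophoresis, with gain or loss fitted relative to DMSO. Transfected HepG2 cells carrying endogenous-TF-driven cis reporters were exposed to chemicals for 24 hours.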

[3] = ATG_EGR_CIS: Attagene CIS-FACTORIAL HepG2 Assay for human Early Growth Response 1 (EGR1) (AID 2282938); details: HepG2 Attagene CIS-FACTORIAL EGR reporter mRNA; actives raise or lower the signal
Outline: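 After 24 h compound exposure, RNA from reporter-transfected HepG2 cells was reverse-transcribed, PCR-amplified, fluorescently labelled and resolved by capillary electrophoresis. EGR1 reporter transcript changes, up or down, were fitted against DMSO, reflecting endogenous transcription-factor activity.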

[4] = ATG_M_19_CIS: Attagene CIS-FACTORIAL HepG2 Assay for M19 Transcription Factor (Internal Marker) (AID 2282939); details: HepG2 Attagene CIS-FACTORIAL M19 internal marker reporter; actives raise or lower the signal
Outline: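 HepG2 cells transiently transfected with cis-regulated multiplexed reporter units, dosed 24 h. Reporter mRNA quantified by RT-PCR and capillary electrophoresis; internal background marker fitted bidirectionally versus DMSO.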

[5] = ATG_ERE_CIS: Attagene CIS-FACTORIAL HepG2 Assay for Estrogen Response Element (ERE) (AID 2282940); details: HepG2 ERE cis-reporter, Attagene RNA transcript; actives raise or lower the signal
Outline: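 HepG2 cells transiently transfected with multiplexed cis-element reporter units, measuring endogenous transcription factor activity; ERE reporter mRNA quantified after 24 h exposure by RT-PCR, fluorescent labelling, HpaI digestion and capillary electrophoresis. Bidirectional change versus DMSO.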

[6] = biological target: Hepatocyte nuclear factor 3-beta (Homo sapiens) (UniProt Q9Y261); experiment: ATG_FoxA2_CIS: Attagene CIS-FACTORIAL HepG2 Assay for human Forkhead box A2 (FOXA2) (AID 2282942); details: HepG2 cis-reporter transcription factor activity, 24 h; actives raise or lower the signal
Outline: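 Endogenous transcription factor activity is captured via cis-element-driven reporter transcripts in transfected HepG2. Total RNA taken at 24 h post-dosing; labelled RT-PCR products resolved by capillary electrophoresis. Gain or loss fitted versus DMSO.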

[7] = ATG_FoxO_CIS: Attagene CIS-FACTORIAL HepG2 Assay for human Forkhead box O (FoxO) (AID 2282943); details: HepG2 Attagene cis-reporter, FoxO element, mRNA; actives raise or lower the signal
Outline: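 Values reflect reporter mRNA induction or loss in HepG2 cells 24 h post-dosing, fitted bidirectionally with DMSO as negative control and baseline. Detection used RT-PCR and fluorescence capillary electrophoresis.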

[8] = ATG_GATA_CIS: Attagene CIS-FACTORIAL HepG2 Assay for human GATA Binding Protein (AID 2282944); details: HepG2 GATA cis-element reporter, Attagene multiplex mRNA; actives raise or lower the signal
Outline: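 HepG2 cells transiently transfected with multiplexed cis-element reporter units measure endogenous GATA activity; after 24 h compound exposure, reporter mRNA quantified by RT-PCR and capillary electrophoresis. Changes fitted in both directions vs DMSO.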

[9] = ATG_GLI_CIS: Attagene CIS-FACTORIAL HepG2 Assay for human Zinc Finger Protein GLI1 (AID 2282945); details: HepG2, Attagene cis-factorial reporter mRNA, GLI element; actives raise or lower the signal
Outline: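 HepG2 cells transiently transfected with cis-promoter multiplexed reporter units report endogenous transcription factor activity. After 24 h chemical exposure, reporter mRNA was quantified by RT-PCR, 6-FAM labelling, HpaI digestion and capillary electrophoresis, with bidirectional fitting against DMSO.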

[10] = ATG_GRE_CIS: Attagene CIS-FACTORIAL HepG2 Assay for human Glucocorticoid Response Elements (GRE) (AID 2282947); details: HepG2 GRE cis-reporter, Attagene multiplex mRNA; actives raise or lower the signal
Outline: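 Following 24 h chemical exposure of transiently transfected HepG2 cells, total RNA was reverse-transcribed and reporter cDNA amplified, fluorescently labelled and sized by capillary electrophoresis. Signal gain or loss was fitted relative to DMSO vehicle.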

[11] = ATG_ISRE_CIS: Attagene CIS-FACTORIAL HepG2 Assay for human Interferon Regulatory Factor 1 (IRF1) binding to an Interferon-Stimulated Response Element (ISRE) (AID 2282948); details: HepG2 ISRE cis-reporter (Attagene), mRNA transcription readout; actives raise or lower the signal
Outline: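 Cell-based cis-reporter assay; HepG2; 24 h exposure; reporter mRNA by RT-PCR plus capillary electrophoresis fluorescence; activity in either direction scored relative to DMSO.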

[12] = ATG_M_32_CIS: Attagene CIS-FACTORIAL HepG2 Assay for M32 Transcription Factor (Internal Marker) (AID 2282949); details: HepG2 Attagene cis-factorial M32 reporter, mRNA; actives raise or lower the signal;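 also: background control marker of the multiplexed CIS panel rather than a real target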
Outline: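 Fluorescent capillary electrophoresis peaks of HpaI-digested, FAM-labelled RT-PCR reporter products give the signal. Source: transiently transfected human liver HepG2 cells, 24 h after chemical dosing; bidirectional fitting against DMSO.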

[13] = ATG_M_06_CIS: Attagene CIS-FACTORIAL HepG2 Assay for M06 Transcription Factor (Internal Marker) (AID 2282950); details: HepG2 Attagene CIS-FACTORIAL M06 internal marker reporter; actives raise or lower the signal
Outline: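 Internal background marker within multiplexed cis-reporter HepG2 system. Cells transiently transfected, dosed 24 h; reporter mRNA measured by RT-PCR, HpaI digestion and capillary electrophoresis. Bidirectional fit relative to DMSO.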

[14] = biological target: Hypoxia-inducible factor 1-alpha (Homo sapiens) (UniProt Q16665); experiment: ATG_HIF1a_CIS: Attagene CIS-FACTORIAL HepG2 Assay for human Hypoxia Inducible Factor 1 (HIF1A) (AID 2282951); details: HepG2 Attagene cis-factorial HIF1a reporter transcription; actives raise or lower the signal
Outline: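 Activity is fitted in both directions relative to DMSO. Reporter transcripts are read by RT-PCR, fluorescent primer extension and capillary electrophoresis after 24 h chemical treatment. The cells are HepG2 carrying transiently transfected cis-element-driven reporter units responding to endogenous factors.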

[15] = biological target: Heat shock factor protein 1 (Homo sapiens) (UniProt Q00613); experiment: ATG_HSE_CIS: Attagene CIS-FACTORIAL HepG2 Assay for human Heat Shock Transcription Factor 1 (HSE) (AID 2282953); details: HepG2 HSE cis-reporter, Attagene RNA transcription; actives raise or lower the signal
Outline: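 HepG2 cells transfected with cis-promoter reporter units sensing endogenous transcription factor activity; reporter mRNA quantified 24 h post-dose by RT-PCR and capillary electrophoresis of 6-FAM-labelled products. Bidirectional fitting against DMSO.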

[16] = ATG_MRE_CIS: Attagene CIS-FACTORIAL HepG2 Assay for human Metal Responsive Element (MRE) (AID 2282954); details: HepG2 MRE cis-reporter transcription, Attagene multiplex; actives raise or lower the signal
Outline: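 Step one: transfect HepG2 with cis-regulated reporter units. Step two: dose 24 h. Step three: isolate RNA, RT-PCR, 6-FAM label, HpaI digest, capillary electrophoresis. Fit bidirectionally to DMSO.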

[17] = ATG_PBREM_CIS: Attagene CIS-FACTORIAL HepG2 Assay for human Phenobarbital-responsive Enhancer Module (PBREM) (AID 2282955); details: HepG2 PBREM cis-reporter, Attagene multiplexed transcription; actives raise or lower the signal
Outline: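 Endogenous transcription factor activity was read from reporter transcripts in transiently transfected human HepG2 liver cells after 24 h dosing. RT-PCR products were fluorescently labelled, HpaI-cut and sized by capillary electrophoresis; activity fitted bidirectionally against DMSO baseline.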

[18] = ATG_Ets_CIS: Attagene CIS-FACTORIAL HepG2 Assay for human Erythroblast Transformation Specific (ETS) (AID 2282941); details: HepG2 ETS cis-reporter transcription, actives raise or lower the signal
Outline: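 Human HepG2 hepatoma cells were transiently transfected with promoter-driven reporter constructs and treated for 24 hours. Reporter transcripts were quantified by RT-PCR with fluorescent primer extension; bidirectional curve fitting used DMSO as reference.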

[19] = biological target: Hepatocyte nuclear factor 6 (Homo sapiens) (UniProt Q9UBC0); experiment: ATG_HNF6_CIS: Attagene CIS-FACTORIAL HepG2 Assay for human Hepatocyte Nuclear Factor 6 (HNF6) (AID 2282952); details: HepG2 Attagene cis-factorial HNF6 reporter transcription; actives raise or lower the signal
Outline: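 HepG2 cells transiently transfected with cis-element-driven multiplexed reporter units measuring endogenous transcription factor activity. After 24 h exposure, reporter mRNA quantified by RT-PCR, FAM-labelled fragments and capillary electrophoresis; bidirectional fitting versus DMSO.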

[20] = biological target: Bile acid receptor (Homo sapiens) (UniProt Q96RI1); experiment: ATG_IR1_CIS: Attagene CIS-FACTORIAL HepG2 Assay for human Nuclear Receptor Subfamily 1 Group H Member 4 (NR1H4), IR1 submotif (AID 2282946); details: IR1 reporter transcription, actives raise or lower the signal
Outline: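 Transient MRTU transfection, HepG2; 24 h dosing; RNA → RT-PCR → 6-FAM primer extension → HpaI digest → capillary electrophoresis fluorescence. Gain/loss of signal fitted relative to DMSO.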

Measured: outcome

Chain of Bile acid receptor (Homo sapiens) (Q96RI1 whole entry, looked up): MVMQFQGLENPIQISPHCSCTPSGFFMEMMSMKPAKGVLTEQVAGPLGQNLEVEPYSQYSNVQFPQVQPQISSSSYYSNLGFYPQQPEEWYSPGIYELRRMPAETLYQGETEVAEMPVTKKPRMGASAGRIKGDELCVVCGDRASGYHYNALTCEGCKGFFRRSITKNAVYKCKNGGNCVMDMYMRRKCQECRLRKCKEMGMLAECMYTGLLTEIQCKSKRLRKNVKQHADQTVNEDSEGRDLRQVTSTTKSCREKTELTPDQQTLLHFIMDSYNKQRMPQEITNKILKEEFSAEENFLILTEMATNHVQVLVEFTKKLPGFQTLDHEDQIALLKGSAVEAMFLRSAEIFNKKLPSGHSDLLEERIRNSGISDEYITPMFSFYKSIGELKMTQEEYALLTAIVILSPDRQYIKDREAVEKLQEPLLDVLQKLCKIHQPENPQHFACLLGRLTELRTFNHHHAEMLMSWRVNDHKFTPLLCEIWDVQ
Chain of Hepatocyte nuclear factor 3-beta (Homo sapiens) (Q9Y261 whole entry, looked up): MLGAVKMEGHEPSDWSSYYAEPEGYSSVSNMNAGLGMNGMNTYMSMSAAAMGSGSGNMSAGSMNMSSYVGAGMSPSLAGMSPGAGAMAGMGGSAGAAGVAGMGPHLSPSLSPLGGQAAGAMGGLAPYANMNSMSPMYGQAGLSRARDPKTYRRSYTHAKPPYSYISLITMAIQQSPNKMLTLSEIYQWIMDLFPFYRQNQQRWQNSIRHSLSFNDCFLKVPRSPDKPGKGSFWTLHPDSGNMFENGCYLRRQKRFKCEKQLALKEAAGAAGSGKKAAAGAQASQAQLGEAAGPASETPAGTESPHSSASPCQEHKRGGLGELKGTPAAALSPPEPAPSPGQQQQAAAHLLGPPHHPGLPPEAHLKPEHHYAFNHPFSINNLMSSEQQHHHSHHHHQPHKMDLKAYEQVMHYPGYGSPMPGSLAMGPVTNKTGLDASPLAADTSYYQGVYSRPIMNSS
Chain of Hepatocyte nuclear factor 6 (Homo sapiens) (Q9UBC0 whole entry, looked up, the tested form may be a part): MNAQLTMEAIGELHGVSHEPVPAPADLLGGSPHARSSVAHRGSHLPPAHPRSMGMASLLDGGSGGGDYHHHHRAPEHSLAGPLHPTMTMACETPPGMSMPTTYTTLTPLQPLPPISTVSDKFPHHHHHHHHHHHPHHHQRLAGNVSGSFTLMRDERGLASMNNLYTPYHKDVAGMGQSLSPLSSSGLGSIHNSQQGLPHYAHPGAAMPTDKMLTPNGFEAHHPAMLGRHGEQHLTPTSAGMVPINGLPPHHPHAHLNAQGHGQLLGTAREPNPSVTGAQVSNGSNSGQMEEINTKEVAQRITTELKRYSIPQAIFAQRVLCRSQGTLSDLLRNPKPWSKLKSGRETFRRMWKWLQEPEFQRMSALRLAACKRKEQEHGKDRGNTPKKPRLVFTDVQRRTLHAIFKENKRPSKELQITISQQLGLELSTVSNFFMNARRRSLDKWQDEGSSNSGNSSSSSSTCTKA
Chain of Heat shock factor protein 1 (Homo sapiens) (Q00613 whole entry, looked up): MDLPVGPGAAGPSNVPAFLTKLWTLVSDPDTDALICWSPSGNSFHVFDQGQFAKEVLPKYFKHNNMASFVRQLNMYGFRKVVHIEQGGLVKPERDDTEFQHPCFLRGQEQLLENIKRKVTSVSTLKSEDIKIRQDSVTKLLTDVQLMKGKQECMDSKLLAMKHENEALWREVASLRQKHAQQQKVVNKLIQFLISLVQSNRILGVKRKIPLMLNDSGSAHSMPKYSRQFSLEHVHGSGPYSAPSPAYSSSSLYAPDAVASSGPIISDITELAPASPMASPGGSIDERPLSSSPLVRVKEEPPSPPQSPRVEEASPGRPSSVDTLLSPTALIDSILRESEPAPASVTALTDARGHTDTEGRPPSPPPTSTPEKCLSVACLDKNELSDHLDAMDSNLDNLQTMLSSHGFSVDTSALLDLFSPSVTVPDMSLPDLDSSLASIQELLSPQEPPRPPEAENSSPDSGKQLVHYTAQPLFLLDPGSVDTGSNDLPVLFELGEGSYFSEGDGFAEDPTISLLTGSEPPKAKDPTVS
Chain of Hypoxia-inducible factor 1-alpha (Homo sapiens) (Q16665 whole entry, looked up): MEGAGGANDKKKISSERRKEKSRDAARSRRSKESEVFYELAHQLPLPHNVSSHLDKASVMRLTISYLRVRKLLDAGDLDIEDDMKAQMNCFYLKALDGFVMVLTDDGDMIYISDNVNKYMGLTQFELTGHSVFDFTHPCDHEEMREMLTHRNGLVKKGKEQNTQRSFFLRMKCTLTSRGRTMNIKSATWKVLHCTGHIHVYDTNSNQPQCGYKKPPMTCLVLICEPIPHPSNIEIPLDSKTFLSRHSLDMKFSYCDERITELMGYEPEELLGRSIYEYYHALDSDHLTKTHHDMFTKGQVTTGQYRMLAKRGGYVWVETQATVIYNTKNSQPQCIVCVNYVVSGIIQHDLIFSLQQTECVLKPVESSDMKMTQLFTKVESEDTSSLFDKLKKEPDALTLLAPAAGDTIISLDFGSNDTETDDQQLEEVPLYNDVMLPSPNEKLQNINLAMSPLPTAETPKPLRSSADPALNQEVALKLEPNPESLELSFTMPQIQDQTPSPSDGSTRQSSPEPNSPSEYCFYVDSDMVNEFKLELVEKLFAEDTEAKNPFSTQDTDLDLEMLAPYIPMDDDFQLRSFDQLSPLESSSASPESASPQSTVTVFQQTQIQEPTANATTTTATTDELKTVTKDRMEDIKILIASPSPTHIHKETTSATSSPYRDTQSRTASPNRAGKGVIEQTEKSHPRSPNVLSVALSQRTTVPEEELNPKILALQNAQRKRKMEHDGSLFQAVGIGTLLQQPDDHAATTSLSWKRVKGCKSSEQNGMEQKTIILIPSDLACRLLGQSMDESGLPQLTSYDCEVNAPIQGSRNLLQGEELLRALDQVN

C[Si](C)(CCCN)O[Si](C)(C)CCCN
not listed: [18] | [19] | [20]
inactive: all other assays above

O=C1CCCC1
not listed: [4] | [17] | [20]
inactive: all other assays above

COC(=O)c1ccccc1OC
not listed: [4] | [6] | [11] | [13] | [17]
inactive: all other assays above

CCCCCCC1(C)CCC(=O)O1 (stereo not given)
not listed: [10] | [18] | [20]
inactive: all other assays above

NC(=O)NNC(N)=O
not listed: [4] | [15] | [17]
inactive: all other assays above

COC(=O)/C=C/C(C)=C\C=C\C(C)=C\C=C\C=C(C)\C=C\C=C(C)\C=C\C(=O)O
not listed: [4]
inactive: all other assays above

CCO[Si](C)(OCC)OCC
not listed: [6] | [13] | [16] | [18] | [20]
inactive: all other assays above

CCOC(F)(F)C(F)(F)C(F)(F)C(F)(F)F
not listed: [4] | [6]
inactive: all other assays above
